Bioassay records as filed in PubChem.
aDG glyco act – increases alpha dystroglycan glycosylation | Pro5-aDG cells, alpha-DG glycosylation AlphaScreen (IIH6); 0% Pro5, 100% B10-LARGE cell signal | activation, % at 10 µM | 0.22% of 360,000 active;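 active = activation of at least 8% versus controls, or a plate z-score of at least 8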;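 also: Pro5 are CHO cells carrying HIG-tagged alpha-DG that lacks glycosylation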
ARNT TACC3 PPI – ARNT/TACC3 interaction disruption; Q9Y6A5; AlphaScreen His-ARNT PAS-B/GST-TACC3 binding, luminescence; TACC3 fragment carries E629A point mutation; inhibition, % at 9.99 µM; 0.66% of 390,000 active; AID 623870;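 active = mean inhibition of replicates at least 50% and at least half of replicates each reaching 50%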
AI-2 QS modul – Vibrio harveyi AI-2 quorum sensing modulation; activity change, % at 7.5 µM; Vibrio harveyi JMH597 AI-2 luminescence/OD600 ratio, 9 h; stronger effect = lower value; strain lacks LuxN and CqsS sensors; 0 = neutral-control median; 0.4% of 300,000 active; in the data active = activity change below about -75%, passing the limit was not always enough;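 also: luminescence divided by OD600 gain over 9 h not by final OD600 alone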
SUMO Mot1 rescue – SUMOylation pathway inhibition by Mot1-301 growth rescue; S. cerevisiae Mot1-301 growth rescue, ATP luminescence, 38.5C; percent above DMSO median, 100 means doubled; growth rescue, % at 18.8 µM; 1% of 320,000 active; AID 2716;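 active = every valid replicate shows activation above 250% relative to neutral control wells; inactive = the rest, any valid replicate at or below 250%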
Bfl-1 A1 inh – inhibitors of the anti-apoptotic protein A1, read as caspase activation | AID 2462 | MEF A1-2A-BIM cells, Caspase-Glo 3/7 luminescence, 3 h; percent of clofoctol response, vehicle zero | caspase activation, % (concentration not given with the values) | 0.066% of 330,000 active;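 active = over half of replicate activation scores above 10%, or exactly half above 10 with the replicate mean above 10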
ARNT Alpha ctr – counter-screen for ARNT/TACC3 inhibitors: AlphaScreen artifacts. shares compounds with ARNT TACC3 PPI. His-ARNT PASB-GST AlphaScreen artifact counter-screen, luminescence. AID 651705. AC50, µM (series often up to 68 µM). 50% of 1,200 active;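 active = every separate test run was called active for a drop in luminescence, with AC50 within twice the top valid dose, actives reach about 71 µM in these data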
Numbers stand for hits; 0 = inactive; ? = inconclusive; - = not tested or not shown. An excerpt weighted towards active compounds, which were near 1.8% of everything screened.

SMILES | aDG glyco act | ARNT TACC3 PPI | AI-2 QS modul | SUMO Mot1 rescue | Bfl-1 A1 inh | ARNT Alpha ctr
COc1cc(CCNc2ccc3nnc(-c4ccccc4)n3n2)cc(OC)c1OC | 0 | 55.8 | 0 | 0 | ? | 68.5µM
Cc1ccccc1-n1c(SCC(=O)Nc2ccc3c(c2)OCO3)nnc1-c1ccccn1 | 0 | 60.7 | 0 | 0 | 0 | 0
COc1ccc(-c2cc(NCCc3ccncc3)n3ncnc3n2)cc1 | 0 | 0 | 0 | - | 0 | -
Cc1ccc(C(=O)NCCNC(=O)COc2ccc(C)c(C)c2)cn1 | 0 | 0 | 0 | 0 | 0 | -
COCc1cn(CC[C@@H]2CC[C@H](NC(=O)c3ccncc3)[C@H](CO)O2)nn1 | - | 0 | - | - | - | -
COc1cccc(/C=N/Nc2nc3ccccc3[nH]2)c1O | 0 | 57.9 | 0 | 0 | 0 | 0
CCn1c(=O)n(CC)c2cc(N3CCCC3)c(NC(=O)c3ccccc3OC)cc21 | 0 | 0 | 0 | 0 | 0 | -
COCc1cn(CC[C@H]2CC[C@@H](NC(=O)c3ccncc3)[C@@H](CO)O2)nn1 | - | 0 | - | - | - | -
COc1ccccc1Cn1c(=S)[nH]c2ccccc2c1=O | 0 | 0 | 0 | 0 | 0 | -
COc1cc(/C=N/NC(=O)c2ccc(N(C)S(=O)(=O)c3ccccc3)cc2)cc(OC)c1OC | 0 | 0 | 0 | 0 | 0 | -
CC(C)Nc1nc(-c2ccccc2)nnc1-c1ccccc1 | 0 | 0 | 0 | 0 | 0 | -
COC(=O)[C@H]1N[C@H]2c3ccc(C4=CCCCC4)c(=O)n3C[C@H]2[C@@H]1CO | - | 0 | - | - | - | -
Cn1nccc1C(=O)Nc1ccc(Cl)cc1 | 0 | 0 | 0 | 0 | 0 | -
O=C(N/N=C/c1ccccc1)c1cccc2ccccc12 | 0 | 0 | 0 | 0 | 0 | -
COc1cc(OC)c2c(-c3ccccc3)cc(=O)oc2c1C(CCN1CCOCC1)c1ccc(N(C)C)cc1 (stereo not given) | 0 | 0 | - | - | - | -
COC(=O)C(CC#Cc1ccc2c(c1)[C@]1(C(=O)N2)[C@H](c2ccc(OCCO)cc2)N2[C@H](c3ccccc3)[C@H](c3ccccc3)OC(=O)[C@H]2[C@@H]1C(=O)N1CCCCCCC1)C(=O)OC | - | 63 | - | - | - | 0
CCOc1cc2c(C#N)c(N3CCOCC3)nc(N)c2c(N)n1 | 0 | 30.1 | 0 | 0 | 0 | 0
C#CCOCCOCCOCCNc1nc(N2CCN(C(=O)[C@H](CCC(=O)O)n3cc([C@@H](N)CCCCN)nn3)CC2)nc(N2CCN(C(=O)[C@H](CCCCN)n3cc([C@@H](N)CC(N)=O)nn3)CC2)n1 | 0 | 51 | - | 0 | 0 | 0
COC(=O)C[C@@H]1CC[C@@H](NS(=O)(=O)c2ccc(OC)cc2)[C@H](CO)O1 | - | 58.1 | - | - | - | 0
Cc1ccc(C)c(S(=O)(=O)N2CCN(Cc3ccc(O)c4ncccc34)CC2)c1 | 0 | 54 | 0 | 0 | 0 | 17µM
O=C1CCc2cc(S(=O)(=O)N3CCCCC3)cc3c2N1CCC3 | 0 | 0 | 0 | 0 | 0 | -
COc1cccc(/C=N/NC(=O)C(=O)N2CCCCCC2)c1O | 0 | 60 | 0 | 0 | 0 | 0
COc1cccc(CNC(=O)CSc2ccc(-c3ccccn3)nn2)c1 | 0 | 66.3 | 0 | 0 | 0 | 60.8µM
O=C(N/N=C/C(Cl)=C\c1ccccc1)c1cnccn1 | 0 | - | 0 | 0 | 0 | -
CC(C)NC(=O)Nc1ccc2c(c1)C(=O)N([C@@H](C)CO)C[C@@H](C)[C@H](CN(C)S(=O)(=O)c1ccccc1)OCCCC[C@H](C)O2 | - | 0 | - | - | - | -
Cc1cccnc1Nc1nc(-c2ccccn2)cs1 | 0 | 68.6 | 0 | - | 0 | 5.29µM
